# Screening data as filed in PubChem.
# GDH-TPI counter: inhibits GDH-TPI coupling enzymes, artifact for Mtb FBA screen | GDH-TPI coupled enzyme counterscreen, NADH absorbance | inhibition, % at 4.8 µM | actives 1.2% (n = 360,000) | AID 588335; in the data active means inhibition above about 30%;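 further: 0% = DMSO wells and 100% = wells lacking the enzyme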
# RecA intein inh: blocks M. tuberculosis RecA intein splicing; inhibition, % (test concentration not listed); P9WHJ3; cell-free RecA intein splicing, fluorescence; actives 0.75% (n = 290,000); AID 2221; in the data active means inhibition above about 30%;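 further: 0% = vehicle wells and 100% = reference inhibitor control wells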
# BJeLR viability: kills HRASV12-expressing BJeLR cells. BJeLR (HRASV12) viability, CellTiter-Glo ATP luminescence, 48 h. inhibition, % (test concentration not listed). actives 0.17% (n = 300,000); in the data active means inhibition above about 50%
# PrPC TRFRET: inhibitors of human cell surface prion protein PrPC | P04156 | TR-FRET read-out | inhibition, % at 13.8 µM | actives 0.43% (n = 370,000); in the data active means inhibition above about 24%; further: 0% = median of the test wells and 100% = reference compound wells
# Mtb FBA inh: Mtb fructose-bisphosphate aldolase inhibition; P9WQA3; actives 2.3% (n = 360,000); inhibition, % at 1 µM; purified M. tuberculosis FBA, fluorescence read-out; in the data active means inhibition above about 27%;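 further: 0% = vehicle and 100% = reference inhibitor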
# The depositor's hits bear a star; i = inactive; . = no result shown; + = active, no number. Most compounds without a hit are left out; they make up all but 4.2% or so of the library.
SMILES,GDH-TPI counter,RecA intein inh,BJeLR viability,PrPC TRFRET,Mtb FBA inh
COCCCNC(=O)c1oc(=O)c2ccccc2c1-c1ccc(C)cc1,.,.,.,0,.
CCCCCc1ccc(-c2n[nH]c(=O)c3ccccc23)cc1,.,.,.,-10,.
Cc1cc(C(=O)O[C@@H]2CCC[C@]3(C(=O)N(Cc4ccccc4)c4ccccc43)[C@H]2NC(=O)CCc2ccccc2)no1,.,.,.,-8,.
COc1cc(/C=C/c2sc3ccccc3[n+]2CCCS(=O)(=O)[O-])ccc1O,8,36*,-1,-31,-13
CCC[C@@H](CNC)NC[C@H](Cc1ccccc1)NCCCCc1ccccc1,-6,0,5,-8,4
Cc1c(O)ccc2cc(S(=O)(=O)c3ccccc3)c(=O)oc12,3,i,3,-4,+
COc1cc(/C=N/N=C(/N)c2nonc2N)cc(Br)c1OCc1ccccc1C,34*,1,-22,6,1
Cc1ccc(/C=C2\SC(=S)N(CC3CCCO3)C2=O)o1 (centres undefined),10,25,86*,2,-7
Cc1cc(=O)oc2cc(OC(C)C(=O)NCCCn3ccnc3)ccc12 (centres undefined),11,-1,-1,0,16
O=C(CSc1nc(Cc2ccccc2)nc2ccccc12)Nc1nc2c(s1)CCCC2,3,23,2,4,-7
CCN(Cc1ccccc1)C(c1ccncc1)c1nnnn1C(C)(C)C (centres undefined),-5,.,15,-7,-2
COP(=O)(OC)c1nc(-c2cccc3ccccc23)oc1N1CCOCC1,19,-18,4,-2,+
O=C(NCc1cccs1)c1cccn2c(=O)c3sccc3nc12,31*,-6,5,1,6
CC(C)C(=O)Nc1cccc(-c2cn3ccccc3n2)c1,8,3,4,8,1
C=CCNC(=S)Nc1sc2c(c1C(=O)OCC)CC(C(C)C)OC2 (centres undefined),32*,0,6,-7,1
O=c1cc(CN2CCN(Cc3ccccc3)CC2)c2ccc(O)cc2o1,8,-165,-3,0,153*
CCCCN1CCS(=O)(=O)N(Cc2ccc(Cl)cc2)C(C(=O)OC)C1 (centres undefined),.,.,.,1,.
O=C(C1CCCN(S(=O)(=O)c2ccc(Br)s2)C1)N1CCN(Cc2ccccc2)CC1 (centres undefined),.,.,.,-3,.
O=C(Oc1cccc(C(=S)N2CCOCC2)c1)c1ccc([N+](=O)[O-])cc1[N+](=O)[O-],5,5,-3,-12,1
O=C(Nc1sc(-c2ccccc2)cc1C(=O)O)c1ccccc1,35*,-1,-4,2,11
CCOC(=O)[C@@]12CCC3=C1N(CCC3)C(=O)[C@H](CC(=O)NCCC(C)C)C2,.,.,.,-7,.
C(=C\c1ccccc1)/C=N/Nc1nc(N2CCOCC2)nc(N2CCOCC2)n1,47*,-3,3,-2,-2
c1cc(-c2ccc(N3CCOCC3)cc2)n2ccnc2c1,17,.,.,-15,+
Cc1ccc2nc(-c3ccc(NC(=O)c4ccco4)cc3)[nH]c2c1,54*,0,4,.,1
CN1CCCC1CCNc1ccc2c(=O)c3ccccc3oc2c1 (centres undefined),31*,i,-9,2,+
SMILES,GDH-TPI counter,RecA intein inh,BJeLR viability,PrPC TRFRET,Mtb FBA inh
Cc1ccc(S(=O)(=O)c2c(N)n(CC3CCOC3)c3nc4ccccc4nc23)cc1 (centres undefined),22,-15,-2,1,+
Cc1ccc2cc(C#N)c(SCC(=O)NCc3ccco3)nc2c1,21,.,5,0,3
CN(C)c1ccc(/C=N/NC(=O)c2cnc3ccccc3c2)cc1,32*,12,4,5,-2
Cc1nn(-c2ccccc2)c2sc(-c3n[nH]c(=S)o3)cc12,42*,2,-2,-5,+
CCCN1CNc2c(c(=O)[nH]c(=S)n2CCc2cccc(Cl)c2Cl)C1,.,.,.,-11,.
Cc1cc(=O)oc2c3c(cc(OCC(=O)NCc4ccco4)c12)OC(C)(C)CC3,13,1,-2,16,+
C#CCNC(=O)C[C@H]1C[C@@]2(C(=O)OC)C(=C[C@H](C(C)(C)C)O[C@@H]2C)N(Cc2cccc3ccccc23)C1=O,.,.,.,-2,.
COC(=O)[C@]12C[C@H](CC(=O)NCc3cccc(C(F)(F)F)c3)C(=O)N(Cc3ccccc3)C1=C[C@H](COCc1ccccc1)O[C@@H]2C,.,.,.,-9,.
Clc1ccc(C2=C3CCCCn4c(-c5ccccc5)c[n+](c43)C2)cc1,11,33*,6,0,11
C=CCN1C(=O)[C@@H](CC(=O)N2CCN(C(=O)C3CC3)CC2)[C@]2(C(=O)OCC)CCCCC/C=C/12,.,.,.,-1,.
COc1ccc(C2CC(=O)C3=C(C2)Nc2ccccc2N(C(C)=O)C3c2ccco2)cc1 (centres undefined),47*,0,-2,0,3
CCCCn1c(=O)[nH]c(=O)c2c1nc(-c1ccc(OCCC)c(OCC)c1)n2CCOC,5,1,4,5,21
COc1ccc(/C=C2\SC(=O)N(CCC(=O)N3CCN(C)CC3)C2=O)cc1,41*,2,-4,-12,-1
CCOc1ccc(-n2nc3cc(C)c(N)cc3n2)cc1,20,-3,-3,9,164*
Cc1c(N=Cc2nc3ccccc3[nH]2)c(=O)n(-c2ccccc2)n1C,42*,-6,5,5,-2
C[C@@H]1CCN(C2CC2)S(=O)(=O)c2ccc(N3CC[C@H](O)C3)cc2O1,.,.,.,7,.
O=C(O)c1cc2ccc3cccc4ccc(c1)c2c34,27,-3,-4,0,168*
CC(=O)N1CCN(C2=NC(=O)/C(=C\c3cccs3)S2)CC1,8,2,-3,-4,-4
COc1ccc(CNC(=O)c2cc(=O)c3cc(C)ccc3o2)cc1,4,-1,3,-3,0
Cn1c(/C=N/c2nc3ccccc3[nH]2)nc2ccccc21,10,-2,6,4,6
COc1cc(Nc2cc(C)n(-c3cc(OC)cc(OC)c3)c(=O)c2)cc(OC)c1,.,.,.,4,.
CCN(CC)c1ccc(/C=N/NC(=O)c2ccoc2C)c(O)c1,37*,-2,48,20,12
COc1ccc(C2C(C(=O)N3CCN(C=O)CC3)CC(=O)N2c2ccc(OC)cc2)cc1 (centres undefined),.,.,.,2,.
CCN1CCCC1CNC(=O)c1ccc2c(c1)NC(=O)/C(=C\c1ccc(OC)c(OC)c1)S2 (centres undefined),31*,-1,15,-20,-1
CCOC(=O)c1cc2c(=O)n3ccccc3nc2n(CCCOC)c1=NC(=O)c1ccncc1,17,-96,-5,-19,+
COc1ccc(/C=C/C(=O)NCC(c2ccc(F)cc2)N2CCOCC2)cc1OC (centres undefined),35*,-2,4,5,10
CC(C)(C)OC(=O)N(CCc1ccccc1)Cc1ccc(OCc2cccc(NC(=O)/C=C/c3ccccc3)c2)cc1,36*,.,.,12,2
COCCCN1C(=O)[C@H](CC(=O)NCCCCc2ccccc2)[C@]2(C(=O)OC)CCCCC=C12,.,.,.,3,.
COC(=O)[C@H](C(C)C)N1CCc2nnn(CC3CCCCC3)c2-c2ccccc2S1(=O)=O,.,.,.,-8,.
